Test results: article PMC7862700, “An all-to-all approach to the identification of sequence-specific readers for epigenetic DNA modifications on cytosine”

Legend:
Test in all cases: DAPPL (digital affinity profiling via proximity ligation, sequencing); 10 mM Tris-HCl pH 7.5, 50 mM NaCl, 1 mM DTT, 4% glycerol, room temperature, 30 min; GST-TFs on glutathione beads, 16-mer random dsDNA library, 0.1% formaldehyde crosslink after washing; high values mean tight binding
FEV = biological target: T1, FEV (Homo sapiens, UniProt Q99581 1-238); conditions: protein: recombinant; tags: N-terminal GST; dsDNA, one strand shown
T1 sequence: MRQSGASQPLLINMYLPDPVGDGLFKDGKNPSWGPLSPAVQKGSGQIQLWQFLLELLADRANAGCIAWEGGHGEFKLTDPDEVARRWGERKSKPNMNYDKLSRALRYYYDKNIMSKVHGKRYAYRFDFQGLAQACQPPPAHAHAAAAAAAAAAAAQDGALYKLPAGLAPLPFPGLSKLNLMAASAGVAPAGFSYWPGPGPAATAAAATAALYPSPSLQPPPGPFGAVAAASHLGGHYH
Outline: (§1)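 Binding signal is given per hexamer as its read frequency for a factor divided by its frequency in the tag-only sample. GST-fused human transcription factors were expressed in yeast, captured on glutathione beads, barcoded with DNA and pooled with that sample, then incubated with 200 nmole of a 16-mer random double-stranded DNA library in Tris/NaCl/DTT/glycerol buffer for 30 min at room temperature. The pools were then washed, crosslinked, proximity-ligated, amplified by PCR and sequenced on an Illumina NextSeq500.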

ETV5 = ETV5 (Homo sapiens, UniProt P41161 1-510); conditions: protein: recombinant; tags: N-terminal GST; dsDNA, one strand shown
Sequence of ETV5 (P41161 whole entry): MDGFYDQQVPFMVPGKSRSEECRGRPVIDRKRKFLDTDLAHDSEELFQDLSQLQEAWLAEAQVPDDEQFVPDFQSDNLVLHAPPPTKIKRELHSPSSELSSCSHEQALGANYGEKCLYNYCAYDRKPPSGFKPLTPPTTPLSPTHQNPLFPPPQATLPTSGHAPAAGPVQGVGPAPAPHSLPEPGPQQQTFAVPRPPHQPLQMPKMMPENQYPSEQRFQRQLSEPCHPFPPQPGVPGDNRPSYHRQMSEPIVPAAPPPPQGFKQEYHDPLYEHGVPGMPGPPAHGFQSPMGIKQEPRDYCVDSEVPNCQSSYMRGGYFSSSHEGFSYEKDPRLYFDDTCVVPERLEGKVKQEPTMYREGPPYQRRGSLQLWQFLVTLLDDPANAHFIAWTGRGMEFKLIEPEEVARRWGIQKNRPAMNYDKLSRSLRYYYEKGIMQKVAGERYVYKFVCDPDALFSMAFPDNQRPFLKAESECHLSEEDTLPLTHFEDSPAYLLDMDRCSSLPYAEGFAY
Outline: as §1

HSF1 = HSF1 (Homo sapiens, UniProt Q00613 1-529); conditions: protein: recombinant; tags: N-terminal GST; chain copies: 3; dsDNA, one strand shown
Sequence of HSF1 (Q00613 whole entry): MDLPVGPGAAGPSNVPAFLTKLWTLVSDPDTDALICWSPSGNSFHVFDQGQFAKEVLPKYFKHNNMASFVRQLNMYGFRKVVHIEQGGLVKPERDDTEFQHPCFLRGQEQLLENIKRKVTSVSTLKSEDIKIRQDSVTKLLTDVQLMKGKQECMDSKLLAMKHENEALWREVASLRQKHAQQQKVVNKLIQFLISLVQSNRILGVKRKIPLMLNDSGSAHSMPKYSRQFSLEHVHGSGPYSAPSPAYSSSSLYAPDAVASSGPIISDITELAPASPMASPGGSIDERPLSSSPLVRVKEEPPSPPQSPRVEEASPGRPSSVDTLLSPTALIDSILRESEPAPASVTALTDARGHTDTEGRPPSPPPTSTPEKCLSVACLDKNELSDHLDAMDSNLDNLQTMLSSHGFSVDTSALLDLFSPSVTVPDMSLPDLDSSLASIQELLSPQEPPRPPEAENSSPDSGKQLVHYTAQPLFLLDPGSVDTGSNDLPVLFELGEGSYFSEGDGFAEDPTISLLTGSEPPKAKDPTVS
Outline: as §1

SPIC = biological target: T2, SPIC (Homo sapiens, UniProt Q8N5J4 1-248); conditions: protein: recombinant; tags: N-terminal GST; dsDNA, one strand shown
T2 sequence: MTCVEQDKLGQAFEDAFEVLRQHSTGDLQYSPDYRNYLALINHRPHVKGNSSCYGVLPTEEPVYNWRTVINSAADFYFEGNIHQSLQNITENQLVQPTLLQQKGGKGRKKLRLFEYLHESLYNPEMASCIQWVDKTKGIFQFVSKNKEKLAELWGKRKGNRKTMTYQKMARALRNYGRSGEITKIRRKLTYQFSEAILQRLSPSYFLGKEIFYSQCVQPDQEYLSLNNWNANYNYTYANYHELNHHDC
Outline: as §1

ELF4 = ELF4 (Homo sapiens, UniProt Q99607 1-663); conditions: protein: recombinant; tags: N-terminal GST; dsDNA, one strand shown
Sequence of ELF4 (Q99607 whole entry): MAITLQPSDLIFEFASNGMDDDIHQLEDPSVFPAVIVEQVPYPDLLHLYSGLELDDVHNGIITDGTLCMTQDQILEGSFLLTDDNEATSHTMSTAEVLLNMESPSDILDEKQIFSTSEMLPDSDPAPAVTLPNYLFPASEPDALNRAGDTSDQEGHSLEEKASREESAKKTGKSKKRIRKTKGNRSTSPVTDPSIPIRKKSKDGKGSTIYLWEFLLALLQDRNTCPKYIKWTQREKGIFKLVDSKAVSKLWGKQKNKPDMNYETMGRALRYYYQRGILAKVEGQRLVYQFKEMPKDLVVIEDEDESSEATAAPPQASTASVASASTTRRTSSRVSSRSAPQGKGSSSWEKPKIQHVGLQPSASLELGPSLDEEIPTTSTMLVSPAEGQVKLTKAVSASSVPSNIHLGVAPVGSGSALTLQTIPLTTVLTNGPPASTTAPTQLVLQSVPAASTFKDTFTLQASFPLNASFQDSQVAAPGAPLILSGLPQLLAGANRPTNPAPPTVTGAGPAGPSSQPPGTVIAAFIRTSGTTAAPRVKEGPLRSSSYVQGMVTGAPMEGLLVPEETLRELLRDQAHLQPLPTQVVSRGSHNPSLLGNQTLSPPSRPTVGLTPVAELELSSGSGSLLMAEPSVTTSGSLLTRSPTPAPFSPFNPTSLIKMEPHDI
Outline: as §1

ELK4 = biological target: T3, ELK4 (Homo sapiens, UniProt P28324-2 1-405); conditions: protein: recombinant; tags: N-terminal GST; dsDNA, one strand shown
T3 sequence: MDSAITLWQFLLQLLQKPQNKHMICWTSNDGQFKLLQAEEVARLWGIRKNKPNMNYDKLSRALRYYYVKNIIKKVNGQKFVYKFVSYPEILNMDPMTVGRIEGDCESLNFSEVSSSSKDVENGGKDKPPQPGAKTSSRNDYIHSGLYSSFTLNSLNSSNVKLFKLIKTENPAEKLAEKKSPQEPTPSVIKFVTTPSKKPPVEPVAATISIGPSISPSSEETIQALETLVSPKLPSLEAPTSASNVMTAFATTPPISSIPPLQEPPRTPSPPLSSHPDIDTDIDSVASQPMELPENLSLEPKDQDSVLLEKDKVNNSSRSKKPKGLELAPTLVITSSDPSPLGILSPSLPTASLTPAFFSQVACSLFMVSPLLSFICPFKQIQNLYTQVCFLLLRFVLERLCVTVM
Outline: as §1

ETV2 = biological target: T4, ETV2 (Homo sapiens, UniProt O00321 1-342); conditions: protein: recombinant; tags: N-terminal GST; dsDNA, one strand shown
T4 sequence: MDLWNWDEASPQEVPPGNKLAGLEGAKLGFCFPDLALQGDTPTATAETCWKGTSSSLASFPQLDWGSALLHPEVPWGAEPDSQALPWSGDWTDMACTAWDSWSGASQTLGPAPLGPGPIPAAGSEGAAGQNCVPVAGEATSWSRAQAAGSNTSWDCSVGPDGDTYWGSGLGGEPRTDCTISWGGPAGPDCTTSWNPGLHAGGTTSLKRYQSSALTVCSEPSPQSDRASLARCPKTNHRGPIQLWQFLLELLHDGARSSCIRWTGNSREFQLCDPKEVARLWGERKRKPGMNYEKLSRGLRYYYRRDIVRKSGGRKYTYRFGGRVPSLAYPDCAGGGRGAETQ
Outline: as §1

ELF3 = biological target: T5, ELF3 (Homo sapiens, UniProt P78545 1-371); conditions: protein: recombinant; tags: N-terminal GST; dsDNA, one strand shown
T5 sequence: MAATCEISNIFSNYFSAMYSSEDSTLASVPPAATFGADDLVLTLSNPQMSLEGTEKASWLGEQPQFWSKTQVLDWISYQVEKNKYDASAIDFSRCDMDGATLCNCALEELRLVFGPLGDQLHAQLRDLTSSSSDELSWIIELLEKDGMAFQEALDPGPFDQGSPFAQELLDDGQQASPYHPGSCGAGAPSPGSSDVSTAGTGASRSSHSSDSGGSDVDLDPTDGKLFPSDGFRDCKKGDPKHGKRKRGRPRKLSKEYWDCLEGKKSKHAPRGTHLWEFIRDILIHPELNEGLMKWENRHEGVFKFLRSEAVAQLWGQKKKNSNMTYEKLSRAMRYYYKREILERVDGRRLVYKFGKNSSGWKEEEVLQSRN
Outline: as §1

CRX = CRX (Homo sapiens, UniProt O43186 1-299); conditions: protein: recombinant; tags: N-terminal GST; dsDNA, one strand shown
Sequence of CRX (O43186 whole entry): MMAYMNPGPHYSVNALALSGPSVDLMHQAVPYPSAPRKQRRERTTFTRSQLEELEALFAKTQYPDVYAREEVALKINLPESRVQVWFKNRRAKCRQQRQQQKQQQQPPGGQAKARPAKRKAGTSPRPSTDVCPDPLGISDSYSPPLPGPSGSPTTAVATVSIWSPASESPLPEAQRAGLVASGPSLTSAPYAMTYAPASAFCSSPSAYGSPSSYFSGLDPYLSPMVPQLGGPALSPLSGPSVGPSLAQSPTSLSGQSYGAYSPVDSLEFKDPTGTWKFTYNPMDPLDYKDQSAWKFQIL
Outline: as §1

ETV1 = ETV1 (Homo sapiens, UniProt P50549 1-477); conditions: protein: recombinant; tags: N-terminal GST; dsDNA, one strand shown
Sequence of ETV1 (P50549 whole entry): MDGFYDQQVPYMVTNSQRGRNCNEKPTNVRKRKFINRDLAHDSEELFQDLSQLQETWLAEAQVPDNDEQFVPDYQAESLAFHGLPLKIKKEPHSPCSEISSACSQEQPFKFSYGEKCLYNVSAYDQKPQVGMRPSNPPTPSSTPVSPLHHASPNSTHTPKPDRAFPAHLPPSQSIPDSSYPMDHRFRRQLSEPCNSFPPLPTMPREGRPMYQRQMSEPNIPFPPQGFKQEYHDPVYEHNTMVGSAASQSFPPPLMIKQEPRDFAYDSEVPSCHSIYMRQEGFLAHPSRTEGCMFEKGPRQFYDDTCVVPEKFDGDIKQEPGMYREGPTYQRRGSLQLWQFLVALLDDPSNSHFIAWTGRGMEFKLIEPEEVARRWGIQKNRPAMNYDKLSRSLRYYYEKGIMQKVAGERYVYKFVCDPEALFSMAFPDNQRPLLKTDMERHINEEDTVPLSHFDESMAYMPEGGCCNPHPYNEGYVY
Outline: as §1

ERF = biological target: T6, ERF (Homo sapiens, UniProt P50548 1-548); conditions: protein: recombinant; tags: N-terminal GST; dsDNA, one strand shown
T6 sequence: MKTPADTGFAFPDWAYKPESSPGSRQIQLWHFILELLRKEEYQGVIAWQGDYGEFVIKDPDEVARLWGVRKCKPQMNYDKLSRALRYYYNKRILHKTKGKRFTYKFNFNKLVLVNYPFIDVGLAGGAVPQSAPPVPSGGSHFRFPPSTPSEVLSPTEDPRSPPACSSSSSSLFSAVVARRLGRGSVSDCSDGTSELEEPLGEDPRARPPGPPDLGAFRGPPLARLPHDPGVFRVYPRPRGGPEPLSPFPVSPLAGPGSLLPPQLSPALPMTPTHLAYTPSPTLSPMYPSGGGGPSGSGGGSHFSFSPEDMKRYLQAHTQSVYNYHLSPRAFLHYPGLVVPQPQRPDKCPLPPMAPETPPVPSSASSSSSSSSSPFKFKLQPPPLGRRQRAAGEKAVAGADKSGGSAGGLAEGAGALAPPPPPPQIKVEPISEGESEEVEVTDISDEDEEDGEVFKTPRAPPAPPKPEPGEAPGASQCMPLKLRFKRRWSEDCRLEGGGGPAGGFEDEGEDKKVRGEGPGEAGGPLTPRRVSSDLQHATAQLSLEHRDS
Outline: as §1

ETV3L = biological target: T7, ETV3L (Homo sapiens, UniProt Q6ZN32 1-361); conditions: protein: recombinant; tags: N-terminal GST; dsDNA, one strand shown
T7 sequence: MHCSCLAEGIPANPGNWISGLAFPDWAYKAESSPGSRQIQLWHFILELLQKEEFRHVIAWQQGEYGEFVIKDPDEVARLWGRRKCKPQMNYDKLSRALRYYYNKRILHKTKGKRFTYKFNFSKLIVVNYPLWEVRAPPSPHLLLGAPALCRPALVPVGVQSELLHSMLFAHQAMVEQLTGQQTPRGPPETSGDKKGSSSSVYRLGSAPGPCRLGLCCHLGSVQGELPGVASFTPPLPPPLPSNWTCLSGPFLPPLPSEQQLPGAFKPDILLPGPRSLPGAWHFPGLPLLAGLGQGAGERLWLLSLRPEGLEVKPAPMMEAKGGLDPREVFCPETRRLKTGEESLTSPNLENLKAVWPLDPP
Outline: as §1

ETS2 = biological target: T8, ETS2 (Homo sapiens, UniProt P15036 1-469); conditions: protein: recombinant; tags: N-terminal GST; dsDNA, one strand shown
T8 sequence: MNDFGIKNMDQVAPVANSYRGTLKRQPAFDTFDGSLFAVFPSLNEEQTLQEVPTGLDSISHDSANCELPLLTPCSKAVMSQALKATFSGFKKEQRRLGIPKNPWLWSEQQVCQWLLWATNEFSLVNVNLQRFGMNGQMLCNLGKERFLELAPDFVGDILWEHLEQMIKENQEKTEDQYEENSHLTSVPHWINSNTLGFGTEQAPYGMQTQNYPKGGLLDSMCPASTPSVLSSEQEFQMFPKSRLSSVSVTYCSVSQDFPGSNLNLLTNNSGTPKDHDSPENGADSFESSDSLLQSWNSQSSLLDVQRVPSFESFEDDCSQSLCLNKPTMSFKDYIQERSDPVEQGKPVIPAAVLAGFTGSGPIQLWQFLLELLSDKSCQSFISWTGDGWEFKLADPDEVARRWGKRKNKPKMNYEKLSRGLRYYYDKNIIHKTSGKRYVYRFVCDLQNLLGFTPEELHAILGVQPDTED
Outline: as §1

SPDEF = biological target: T9, SPDEF (Homo sapiens, UniProt O95238 1-335); conditions: protein: recombinant; tags: N-terminal GST; dsDNA, one strand shown
T9 sequence: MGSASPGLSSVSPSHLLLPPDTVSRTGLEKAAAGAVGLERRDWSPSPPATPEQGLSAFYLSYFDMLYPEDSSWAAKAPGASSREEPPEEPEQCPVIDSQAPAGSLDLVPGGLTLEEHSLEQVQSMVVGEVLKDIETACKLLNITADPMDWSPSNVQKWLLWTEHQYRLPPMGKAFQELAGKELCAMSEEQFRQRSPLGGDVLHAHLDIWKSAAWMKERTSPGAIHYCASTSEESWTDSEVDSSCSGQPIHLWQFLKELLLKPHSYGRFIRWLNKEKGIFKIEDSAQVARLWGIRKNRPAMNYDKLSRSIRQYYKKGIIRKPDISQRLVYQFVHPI
Outline: as §1

ETV7 = biological target: T10, ETV7 (Homo sapiens, UniProt Q9Y603 1-341); conditions: protein: recombinant; tags: N-terminal GST; dsDNA, one strand shown
T10 sequence: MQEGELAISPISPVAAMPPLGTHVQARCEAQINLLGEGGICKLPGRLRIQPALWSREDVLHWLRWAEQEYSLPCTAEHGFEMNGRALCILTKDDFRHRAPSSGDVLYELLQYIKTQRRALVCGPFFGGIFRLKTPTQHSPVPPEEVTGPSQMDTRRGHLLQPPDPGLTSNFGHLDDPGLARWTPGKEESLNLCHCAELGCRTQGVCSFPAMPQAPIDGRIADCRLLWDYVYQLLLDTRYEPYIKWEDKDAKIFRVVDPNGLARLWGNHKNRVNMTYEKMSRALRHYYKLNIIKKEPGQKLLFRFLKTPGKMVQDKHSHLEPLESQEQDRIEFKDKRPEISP
Outline: as §1

ELF5 = biological target: T11, ELF5 (Homo sapiens, UniProt Q9UKW6-2 1-255); conditions: protein: recombinant; tags: N-terminal GST; dsDNA, one strand shown
T11 sequence: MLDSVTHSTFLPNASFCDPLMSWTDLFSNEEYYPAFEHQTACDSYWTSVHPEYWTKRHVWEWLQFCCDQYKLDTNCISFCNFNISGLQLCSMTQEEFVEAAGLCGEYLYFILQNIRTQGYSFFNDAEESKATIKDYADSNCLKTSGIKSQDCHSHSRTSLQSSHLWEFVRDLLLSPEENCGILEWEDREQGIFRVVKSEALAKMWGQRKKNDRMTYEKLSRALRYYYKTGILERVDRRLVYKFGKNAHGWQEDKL
Outline: as §1

ETV3 = biological target: T12, ETV3 (Homo sapiens, UniProt P41162-2 1-143); conditions: protein: recombinant; tags: N-terminal GST; dsDNA, one strand shown
T12 sequence: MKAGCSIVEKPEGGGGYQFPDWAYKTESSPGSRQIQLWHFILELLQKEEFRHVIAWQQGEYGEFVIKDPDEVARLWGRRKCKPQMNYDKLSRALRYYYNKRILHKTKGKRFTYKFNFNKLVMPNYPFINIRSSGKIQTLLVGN
Outline: as §1

ETV6 = ETV6 (Homo sapiens, UniProt P41212 1-452); conditions: protein: recombinant; tags: N-terminal GST; dsDNA, one strand shown
Sequence of ETV6 (P41212 whole entry): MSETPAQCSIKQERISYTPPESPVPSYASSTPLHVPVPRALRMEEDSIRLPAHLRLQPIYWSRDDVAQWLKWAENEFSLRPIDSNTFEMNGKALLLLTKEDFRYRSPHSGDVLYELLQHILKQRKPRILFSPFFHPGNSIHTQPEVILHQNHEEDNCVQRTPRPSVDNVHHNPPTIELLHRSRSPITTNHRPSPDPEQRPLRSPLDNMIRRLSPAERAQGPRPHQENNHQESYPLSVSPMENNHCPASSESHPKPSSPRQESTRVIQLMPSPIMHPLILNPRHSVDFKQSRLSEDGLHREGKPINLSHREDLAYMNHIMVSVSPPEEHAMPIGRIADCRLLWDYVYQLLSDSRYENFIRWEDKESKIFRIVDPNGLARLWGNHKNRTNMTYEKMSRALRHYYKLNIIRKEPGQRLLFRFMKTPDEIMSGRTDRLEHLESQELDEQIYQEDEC
Outline: as §1

CGACCT was tested, and the binding signal (FEV) was 1.59 fold enrichment (6-mer frequency, TF over GST control), the binding signal (ETV5) was 1.61 fold enrichment (6-mer frequency, TF over GST control) and the binding signal (HSF1) was 1.35 fold enrichment (6-mer frequency, TF over GST control). For the same sequence, the binding signal (SPIC) was 1.41 fold enrichment (6-mer frequency, TF over GST control), the binding signal (ELF4) was 1.61 fold enrichment (6-mer frequency, TF over GST control) and the binding signal (ELK4) was 1.56 fold enrichment (6-mer frequency, TF over GST control). For the same sequence, the binding signal (ETV2) was 1.73 fold enrichment (6-mer frequency, TF over GST control), the binding signal (ELF3) was 1.45 fold enrichment (6-mer frequency, TF over GST control) and the binding signal (CRX) was 1.21 fold enrichment (6-mer frequency, TF over GST control). The binding signal (ETV1) was 1.55 fold enrichment (6-mer frequency, TF over GST control), the binding signal (ERF) was 1.47 fold enrichment (6-mer frequency, TF over GST control) and the binding signal (ETV3L) was 1.75 fold enrichment (6-mer frequency, TF over GST control). For the same sequence, the binding signal (ETS2) was 1.41 fold enrichment (6-mer frequency, TF over GST control), the binding signal (SPDEF) was 1.44 fold enrichment (6-mer frequency, TF over GST control) and the binding signal (ETV7) was 1.54 fold enrichment (6-mer frequency, TF over GST control). The binding signal (ELF5) was 1.58 fold enrichment (6-mer frequency, TF over GST control), the binding signal (ETV3) was 1.53 fold enrichment (6-mer frequency, TF over GST control) and the binding signal (ETV6) was 1.5 fold enrichment (6-mer frequency, TF over GST control).
